# An excerpt weighted towards active compounds, which were near 4.7% of everything screened.
# D1 PAM: human D1 dopamine receptor positive modulation | HEK293 TREx D1 cells, calcium flux, dopamine EC20 potentiation | potentiation, % at 10 µM | actives 0.036% (n = 360,000) | AID 504651; in the data active means potentiation above about 30%; further: 0% is about no effect
# D1 agonist: human D1 receptor agonism; P21728; HEK293 T-REx D1 cells, calcium flux, agonist mode; activation, % at 2 µM; actives 1% (n = 360,000); AID 504660; further: 0% is about no effect
#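 Inducible HEK293 T-REx D1 cells, force-coupled to calcium signalling, were plated at 4000 cells/well with tetracycline and held overnight at 30 C. After no-wash calcium dye loading, compound-evoked calcium rise over 180 s flagged agonists.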
# TRHR ag: activates the human TRH receptor; P34981; TRHR cells, calcium flux fluo-8, FDSS agonist mode; activation, % at 2 µM; actives 0.18% (n = 360,000); AID 493084; further: 0% is about no effect
# Target sequence (P34981 whole entry, looked up): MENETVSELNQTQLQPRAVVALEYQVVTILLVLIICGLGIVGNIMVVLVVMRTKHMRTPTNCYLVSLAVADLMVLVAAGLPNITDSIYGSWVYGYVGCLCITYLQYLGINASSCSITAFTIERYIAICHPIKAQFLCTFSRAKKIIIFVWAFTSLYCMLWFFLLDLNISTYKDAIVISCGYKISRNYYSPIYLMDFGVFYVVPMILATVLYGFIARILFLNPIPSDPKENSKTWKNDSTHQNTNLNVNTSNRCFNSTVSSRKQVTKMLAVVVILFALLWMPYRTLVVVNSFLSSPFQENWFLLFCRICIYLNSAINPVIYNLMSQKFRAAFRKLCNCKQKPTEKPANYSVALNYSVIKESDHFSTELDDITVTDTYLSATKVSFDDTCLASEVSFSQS
#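 TRHR-expressing cells loaded with fluo-8 calcium dye; 23 nL library compound pin-transferred, kinetic FDSS fluorescence (Ex 480/Em 530) recorded about 180 s for agonist-induced calcium release, before a 10 nM TRH EC20 addition for potentiator mode.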
# TRHR enhancer: allosterically enhances the human TRH receptor; P34981; TRHR cells, fluo-8 calcium fluorescence, EC20 TRH enhancement; enhancement, % at 2 µM; actives 0.66% (n = 360,000); in the data active means enhancement above about 30%; further: 0% is about no effect
#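 TRHR-expressing cells loaded with fluo-8 calcium dye were read kinetically (ex 480/em 530) during compound addition, then stimulated with an EC20 of TRH (10 nM final). Enhancement of the Gq-mediated intracellular calcium response was scored.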
# D1 antagonist: blocks dopamine activation of the human D1 receptor. P21728. HEK293 TREx D1 cells, calcium flux, dopamine EC80; stronger effect = lower value. activity change, negative = inhibition, % at 10 µM. actives 3.2% (n = 360,000); in the data active means activity change below about -30%; further: on the % scale 0 is the no-effect control and ±100 the full control effect
#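 After overnight tetracycline induction at 30 C, force-coupled D1 HEK293 cells took up a no-wash calcium dye at room temperature. Compounds were added and monitored 180 s, and the response to EC80 dopamine was then recorded.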
# Numbers without * were called inactive; . = no result shown; ! = repeats disagree. Unless noted, no stated cut-off is given here; in the data, active means activation above about 30%; inactive means the rest.
SMILES,D1 PAM,D1 agonist,TRHR ag,TRHR enhancer,D1 antagonist
Nc1nc(SCC(=O)N2CCCC2)[nH]c(=O)c1-c1ccccc1,-2,0,0,0,5
CC1CC(C)CN(CCOCCSc2ccccc2)C1 (stereo not given),-13,14,0,-5,-38*
CCOC(=O)c1c(C)[nH]c(CCC(=O)Nc2ccccc2C(=O)OC)c1C,-2,4,0,-4,15
Cc1ccc(SCc2ccc(C(=O)Nc3cc([N+](=O)[O-])ccc3C)cc2)cc1,-2,4,2,-2,-6
CC(C)CNC(=O)Nc1ccc(F)c(Cl)c1,-1,14,2,-3,-13
CC1CCN(CCOc2cc(Cl)ccc2Cl)CC1,-4,4,-1,24,-59*
C#CCN(C)Cc1ccccc1,-2,1,-1,-7,13
COc1ccc(Cn2cc(S(=O)(=O)c3ccc(C)cc3)c(=O)c3cc(F)ccc32)cc1,2,3,0,-6,8
N#Cc1c(-c2ccccc2)cc(C2CC2)nc1SCC(=O)c1cccs1,1,32*,8,-12,-2
COc1ccc(OCCCCn2c(CO)nc3ccccc32)cc1,-2,13,0,-5,-53*
CCCCCCNC(=O)CC(c1ccccc1)c1cc(Br)ccc1O (stereo not given),-2,7,0,8,14
CCOC(=O)C1CCN(c2cc3c(cc2NC(=O)c2ccc(Cl)cc2)n(C)c(=O)n3C)CC1,4,-1,0,-3,-4
CC1=C(c2ccc(C)c(C)c2)S(=O)(=O)N(Cc2ccc(C(=O)NCc3cccc(C)c3)cc2)C1=O,-6,7,1,-1,12
CC(C)CCNC(=O)c1ccc2c(c1)N(Cc1ccccc1F)C(=O)c1ccccc1S2=O (stereo not given),2,3,1,-6,5
O=C(N/N=C/c1ccccc1F)c1cccc2ccccc12,-6,0,-1,-4,1
COc1ccc(N2CC(NC(=O)C3CCCCC3)CC2=O)cc1OC (stereo not given),0,2,0,-3,.
Fc1cc(F)cc(Nc2nc(NC3CCCC3)nc(C3CO3)n2)c1 (stereo not given),-7,74*,4,-9,-37*
COc1ccc(NC(=O)c2ccc3c(SCC(=O)O)c4c(nc3c2)CCC4)c(OC)c1,1,2,0,4,-35*
O=C(NC(=S)NNC(=O)c1ccc(Cl)cc1Cl)c1cccnc1,-4,0,0,6,-16
CCOC(=O)C1CCN(CC(=O)Nc2cc(C)c3c(=O)oc4ccccc4c3n2)CC1,-2,0,0,0,2
O=C(OC1CCOC1=O)c1cc(-c2ccc(Br)cc2)nc2ccccc12 (stereo not given),3,6,0,17,12
CC(C)CN(CC(C)C)S(=O)(=O)N1CCC(C(=O)NCc2ccc(F)cc2)CC1,-9,28,-1,14,-67*
OC(c1ccccc1)c1nc2ccccc2n1Cc1c(F)cccc1Cl (stereo not given),-2,12,0,-6,5
Cc1cccn2c(=O)cc(COc3ccc(NC(=O)COc4ccc(F)cc4)cc3)nc12,-2,0,0,-2,-10
Cc1ccc(C)c(Cn2nnc(C(=O)NCc3ccccc3)c2N)c1,-1,41*,0,21,-6
SMILES,D1 PAM,D1 agonist,TRHR ag,TRHR enhancer,D1 antagonist
Cc1ccc(C(=O)N2CCc3cc(CNS(=O)(=O)c4cccs4)ccc32)cc1,-5,2,0,-9,-23
Cc1nnc(SCc2cc(=O)n3cccc(C)c3n2)s1,2,0,0,6,-47*
Cc1sc2nc(-c3cccnc3)[nH]c(=O)c2c1-c1ccccc1,-15,3,-1,-6,-49*
Cc1cc(C)n(CC(O)COc2ccc(C(C)C)c(C)c2)n1 (stereo not given),3,5,-3,34*,11
Cc1ccccc1NC1=C/C(=N\S(=O)(=O)c2cccs2)c2ccccc2C1=O,-2,1,0,-9,11
Cc1cc(C(=O)Cn2nnc3ccccc3c2=O)c(C)n1Cc1cccs1,-6,5,-1,32*,5
CCN(CC)CCOC(=O)c1ccc(Nc2c3c(nc4ccccc24)CCC3)cc1,-1,4,0,-10,-9
O=C(/C=C/c1cn(CC(O)CN2CCCCCC2)c2ccccc12)c1ccc(Br)cc1 (stereo not given),-5,45*,7,5,-3
C/C(=N\Nc1ccc([N+](=O)[O-])cc1)c1ccc2c(c1)OCO2,-3,38*,12,-3,-38*
O=C(Nc1ccc([N+](=O)[O-])cc1)Nc1cnccn1,-9,16,0,-3,-32*
O=C(Nc1ccc2c(c1)OCCO2)C1CCCN(S(=O)(=O)c2cccc3nsnc23)C1 (stereo not given),38*,0,0,19,-36*
O=C(COC(=O)COc1ccc(Cl)cc1)NC1CCCC1,2,4,-1,5,-33*
Cc1[nH]c2ccccc2c1SCC(=O)N1CCN(c2ccccc2)CC1,-7,-1,0,11,-43*
Oc1ccc(-c2csc(Nc3ccccn3)n2)cc1,-20,2,0,-5,-79*
CC(C)(C)C1(O)CC(C(F)(F)F)=NN1C(=O)Cc1ccc([N+](=O)[O-])cc1 (stereo not given),-6,6,1,-5,-34*
COc1ccccc1OCC(=O)Nc1ccc(S(=O)(=O)N2CCOCC2)cc1,-1,0,0,-3,-1
CCC1CCCCN1C(=O)COC(=O)c1cc2ccccc2cc1O (stereo not given),-9,15,0,-1,-32*
Cc1nn(C)c2c1c(-c1ccccc1)cc(=O)n2Cc1ccc(Cl)cc1,-5,18,1,39*,-5
COC(=O)CN(c1cc(C(F)(F)F)ccc1Cl)S(C)(=O)=O,-6,4,0,-4,-39*
COc1cc(OC)c(NC(=O)N2CCOc3ccc(C)cc32)cc1Cl,-1,-1,0,3,-6

# Screens from PubChem.
